Active and inactive are the calls of the source.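 How the source made its calls, unless noted: active means mean z-score across replicates of 1.96 or higher in either the MELAS or the Rieske mutant cell line; inactive means the rest.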
Key:
[1] = survival rescue of mitochondrial mutant cells in low glucose, primary screen, MELAS cybrids, Rieske KO mouse fibroblasts, CellTiter-Glo (AID 1508586);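 further: z relative to plate mean and SD of compound and empty wells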
[2] = viability rescue of complex I mutant cybrids, primary screen, cell-based, galactose medium, ATP luminescence (AID 1645843;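 active means z-score of at least 1.8 in each of two replicates, scored against plate mean and spread of sample wells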;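 further: positive z means more ATP and so rescue of galactose-driven cybrid death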); conditions: complex I mutant cybrid cells, 72 h, stronger effect = higher value
[3] = phospholipid biosynthesis inhibitors in animal cells, primary screen, cell-based, LOPAC library, screen 4 (AID 1347384; call rule not given here); conditions: phospholipid biosynthesis inhibition screen, at 10 µM
[4] = MELAS cybrid survival, CellTiter-Glo 48 h, stronger effect = higher value
[5] = Rieske KO mouse fibroblast survival, CellTiter-Glo 72 h

Compound	z-score [1, 4]	z-score [1, 5]	z-score [2]	outcome [3]
COc1c(O[C@@H]2O[C@H](CO)[C@@H](O)[C@H](O)[C@H]2O)cc2c(c1OC)-c1ccc(SC)c(=O)cc1[C@@H](NC(C)=O)CC2	0.122 (inactive)	0.151		
COC(=O)c1c(NC(=O)CCc2ccccc2)c2cc(NC(C)C(C)(C)O)cnc2n1C (stereo unspecified)	-1.19 (inactive)	-0.398	-0.305 (inactive)	
C[C@H](Cc1cc2c(c(C(N)=O)c1)N(CCCO)CC2)NCCOc1ccccc1OCC(F)(F)F	-0.477 (inactive)	-0.901		
C=CC1=C(C)c2cc3[nH]c(cc4nc(cc5[nH]c(cc1n2)c(C)c5CCC(=O)O)C(CCC(=O)O)=C4C)c(C)c3C=C				inactive
Nc1nc(CC(=O)Nc2ccc(CCNC[C@H](O)c3ccccc3)cc2)cs1	0.235 (inactive)	0.0504		
O=C(Nc1ccccc1Cl)N[C@H]1C[C@H]2C(=O)N[C@H](Cc3ccc(O)cc3)C(=O)N2C1	-0.242 (inactive)	-0.509	-0.455 (inactive)	
COc1ccc(CN2C[C@@H](COc3cccc(C(F)(F)F)c3)C[C@@H](C(=O)NCC(C)C)C2)cc1OC	-0.34 (inactive)	0.0165	-1.45 (inactive)	
COc1cccc2ccc(CN3CCC4(CC3)C(=O)N(CCc3ccccc3)C(=O)N4C)nc12	-0.413 (inactive)	1.51	0.055 (inactive)	
CN(C)c1cccc(NC(=O)c2cc(NCc3cnn(C)c3)cc(S(=O)(=O)N3CCCC3)c2)c1	-0.28 (inactive)	-0.862	0.265 (inactive)	
COC(=O)c1c(NC(=O)c2ccoc2)c2cc(NC3CCSCC3)cnc2n1CC(C)C	-0.463 (inactive)	-0.31	0.98 (inactive)	
O=C(NCCn1cncn1)c1cc(-c2ccccc2)cc(S(=O)(=O)N2CCSCC2)c1	-0.182 (inactive)	0.272	1.56 (inactive)	
CCN1C(=O)N(C)C(=O)C12CCN(Cc1ccc(Oc3ncccn3)cc1)CC2	0.0802 (inactive)	-0.536	1.74 (inactive)	
C[C@H]1NC(=O)[C@H]2CN(C(=O)Oc3ccc(Cl)cc3)CCN2C1=O	-0.514 (inactive)	0.985	0.585 (inactive)	
CC(C)C[C@H]1C(=O)N2CCN(Cc3cccc4ncccc34)C[C@@H]2C(=O)N1C	-0.521 (inactive)	-0.107	-0.23 (inactive)	
CCn1c(C(=O)OC)c(NC(C)=O)c2cc(NCc3ccc(OC)cc3)cnc21	-0.521 (inactive)	-0.331	-0.96 (inactive)	
Cc1ccc(-c2cc(C(=O)N(C)CCc3cnn(C)c3)cc(S(=O)(=O)N3CCOCC3)c2)s1	-0.0954 (inactive)	-0.0313	0.925 (inactive)	
CC(C)CNC(=O)[C@@H]1C[C@H](CN2CCOCC2)CN(Cc2ccncc2)C1	-0.456 (inactive)	-0.738	-0.6 (inactive)	
CCc1nc(Cn2c3c(cc(-c4ccccc4C)c2=O)CN(Cc2ccc(O)c(Cl)c2)CC3)no1	-0.286 (inactive)	-0.271	0.44 (inactive)	
CCn1nc(C(=O)N2CCCC2)c2c1CCC(N1CCN(c3ccccc3OC)CC1)C2 (stereo unspecified)	-0.423 (inactive)	-0.558	-0.48 (inactive)	
COc1ccc(-c2[nH]ncc2CN2CCC3(CC2)C(=O)N(C(C)C)C(=O)N3CCC(C)C)cc1	0.0083 (inactive)	-0.0351	0.975 (inactive)	
COc1cccc(COC2CN(CCc3ccccc3)C(=O)CN(C(=O)CN3CCOC3=O)C2)c1 (stereo unspecified)	-0.0866 (inactive)	-0.325	0.48 (inactive)	
CCOC(=O)c1nn(CCc2ccccc2)c2c1CN(C(=O)CCc1nc3ccccc3s1)CC2	-0.261 (inactive)	0.0715	0.345 (inactive)	
Cn1cc(CN2CC(OCc3cccnc3)CN(Cc3cn[nH]c3-c3ccccc3)CC2=O)cn1 (stereo unspecified)	-0.178 (inactive)	-0.506	0.715 (inactive)	
Cc1csc(-c2cc(C(=O)N(C)C3CCN(C)CC3)cc(S(=O)(=O)N3CCOCC3)c2)c1	-0.654 (inactive)	-0.32	0.47 (inactive)	
COC(=O)CN1C(=O)N(CCc2ccccc2)C2(CCN(Cc3ccc4c(c3)OCCO4)CC2)C1=O	-0.212 (inactive)	-0.109	1.24 (inactive)	
COC(=O)CCN1CC(OCc2ccncc2)CN(C(=O)c2csc(SC)n2)CC1=O (stereo unspecified)	-0.62 (inactive)	-0.661	0.42 (inactive)	
C=CCn1nc(C(=O)N2CCSCC2)c2c1CCC(NCCCSC)C2 (stereo unspecified)	-0.0452 (inactive)	-0.019	0.93 (inactive)	

From PubChem BioAssay
